Source: PubChem BioAssay (several laboratories)
FBA Mtb inh = Mtb FBA enzyme inhibitors, primary screen, biochemical, fluorescence, strain H37Rv. purified M. tuberculosis FBA, fluorescence read-out. inhibition, % at 1 µM. 2.3% of 360,000 active. AID 588726, 2011; in the data active means inhibition above about 27%;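 further: 0% = vehicle and 100% = reference inhibitor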
Target sequence (P9WQA3 whole entry, looked up): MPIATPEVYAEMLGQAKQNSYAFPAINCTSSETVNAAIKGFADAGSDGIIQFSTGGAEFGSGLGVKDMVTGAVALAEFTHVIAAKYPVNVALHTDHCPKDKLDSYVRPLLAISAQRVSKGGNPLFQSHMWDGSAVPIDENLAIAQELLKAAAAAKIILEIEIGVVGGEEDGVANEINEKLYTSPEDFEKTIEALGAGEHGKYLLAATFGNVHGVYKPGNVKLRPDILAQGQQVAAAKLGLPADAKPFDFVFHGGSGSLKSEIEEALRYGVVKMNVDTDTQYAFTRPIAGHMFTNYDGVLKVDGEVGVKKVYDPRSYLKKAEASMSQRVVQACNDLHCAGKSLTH
GDH-TPI counter-1 = GDH-TPI coupling enzyme inhibitors, primary screen, artefact control for M. tuberculosis FBA inhibitor project, biochemical, absorbance, full deck. GDH-TPI coupled enzyme counterscreen, NADH absorbance. inhibition, % at 4.8 µM. 1.2% of 360,000 active. AID 588335, 2011;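 further: 0% = DMSO wells and 100% = wells lacking the enzyme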
MazF activator = activators of E. coli MazEF toxin-antitoxin RNase, primary screen, biochemical, fluorescence, uHTS | FAM/BHQ RNA-DNA oligo cleavage fluorescence, 5 h | AID 504720, 2011 | 0.32% of 350,000 active | Endoribonuclease toxin MazF (Escherichia coli (strain K12)), P0AE70 | activation, % at 20 µM; in the data active means activation above about 50%
Target sequence (P0AE70 whole entry, looked up): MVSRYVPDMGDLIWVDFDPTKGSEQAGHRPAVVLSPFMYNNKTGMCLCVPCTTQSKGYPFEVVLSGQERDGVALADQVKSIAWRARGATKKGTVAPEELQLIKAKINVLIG
Mtb betalactam = beta-lactam sensitization of Mtb H37Rv, H37Rv; M. tuberculosis H37Rv growth with meropenem, percent inhibition; inhibition, % at 25 µM; 0.27% of 330,000 active; AID 434955, 2010; call rule not given here;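 further: growth measured after seven days incubation then overnight dye step; 0% = bacteria only wells and 100% = bacteria with antibiotic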
CCHF vOTU inh = CCHFV vOTU protease inhibitors, primary screen, biochemical, Pep-AMC substrate, fluorescence. AID 651958, 2012. 0.55% of 370,000 active. Crimean-Congo hemorrhagic fever virus L polyprotein viral ovarian tumor (vOTU) protease …. inhibition, % at 11.5 µM; further: 0% = vehicle wells with enzyme and 100% = no enzyme wells
Mtb FBA confirm = M. tuberculosis aldolase blockers, biochemical, fluorescence, strain H37Rv, confirmation. shares compounds with FBA Mtb inh. purified M. tuberculosis FBA, fluorescence read-out. inhibition, % at 1 µM. 78% of 5,600 active. AID 651616, 2012; in the data active means inhibition above about 27%;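 further: 0% = vehicle wells and 100% = reference inhibitor wells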
GDH-TPI counter-2 = GDH-TPI coupling enzyme inhibitors, artefact control for M. tuberculosis FBA inhibitor project, biochemical, fluorescence, high throughput; shares compounds with FBA Mtb inh; GDH-TPI coupled enzyme counterscreen; inhibition, % at 1 µM; 81% of 5,600 active; AID 652141, 2013; in the data active means inhibition above about 10%
Numbers without * were called inactive; · = no result given; + = active, no number. Only some compounds are listed: those with a hit (about 4% of all), similar ones and a draw of the others. Unless noted, no stated cut-off is given here; in the data, active means inhibition above about 30%; inactive means the rest.

SMILES	FBA Mtb inh	GDH-TPI counter-1	MazF activator	Mtb betalactam	CCHF vOTU inh	Mtb FBA confirm	GDH-TPI counter-2
O=C(NC1CCN(Cc2ccccc2)CC1)c1ccccc1	2	1	9	3	-7	·	·
C[C@H]1COc2cc(N3CCCCC3)ccc2S(=O)(=O)N1	·	·	·	·	-1	·	·
Cc1ccc(NC(=O)c2ccc(NCCN)c([N+](=O)[O-])c2)cc1	-4	-2	13	-10	-4	·	·
Cc1cccc(Cn2cc(COC(=O)NCCc3ccccc3)nn2)c1	·	·	·	·	-4	·	·
O=C(Nc1ccc2c(c1)OCO2)OC1CCC12CCCCC2 (stereo not given)	·	·	·	·	7	·	·
Cc1cc(OCC(=O)Nc2cccnc2)c2c(C)cc(=O)oc2c1	78*	9	3	-5	-17	-2	-2
c1cc(-c2ccc3c(c2)CCO3)n2cnnc2c1	15	4	·	·	6	·	·
CCC1(C)Cc2ccccc2-c2nc(-c3ccccc3)oc(=O)c21 (stereo not given)	0	8	6	4	-6	·	·
Cc1c(C)c2ccc(OC(C)C(=O)NCCCN3CCOCC3)c(C)c2oc1=O (stereo not given)	32*	-1	7	-3	0	74*	60*
COc1ccc(/C=C2\CC3(OC(=O)c4cccc(F)c4)CCCN2C3)cc1 (stereo not given)	·	·	·	·	6	·	·
CC1(C(=O)Nc2cccnc2)Cc2c(-c3ccc4c(c3)OCO4)ccnc2O1 (stereo not given)	37*	7	·	·	-9	43*	30*
[N-]=[N+]=NCc1cn2cccnc2n1	63*	5	-14	-4	-13	79*	63*
Cc1ccc2nc3sc(C(=O)Nc4c(C)[nH]c(=O)[nH]c4=O)c(N)c3cc2c1	6	18	12	4	-17	·	·
COc1ccc2[nH]c(C(=O)NCCN3CCOCC3)cc2c1	77*	2	5	2	-27	43*	35*
Cc1cc(C)c2c(N)c3cccc(C)c3nc2n1	65*	5	5	4	-125	133*	111*
COC(=O)C[C@@H]1CC[C@H]2[C@H](COc3ccc(NC(=O)Nc4cccc(C#N)c4)cc3C(=O)N2C)O1	·	·	·	·	0	·	·
COc1ccc(CNS(=O)(=O)/C=C/c2ccc(OC)cc2CNC(=O)OC(C)(C)C)cc1	·	·	·	·	22	·	·
Cc1ccc(-c2cc(C(=O)N3CC(C)CC(C)C3)c3ccccc3n2)o1 (stereo not given)	24	3	8	7	-25	·	·
O=C1NC(c2ccc(O)cc2)Nc2ccccc21 (stereo not given)	37*	7	1	0	-61	39*	34*
CC1(C)Oc2ccc3ccc(=O)oc3c2[C@H](O)[C@H]1O	58*	18	-4	1	-21	69*	59*
CS(=O)(=O)Nc1ccccc1C(=O)NC1CC2CCC1C2 (stereo not given)	37*	4	4	-3	-14	65*	49*
Nc1c(C(=O)NCc2ccc3c(c2)OCO3)c2nc3ccccc3nc2n1CCCN1CCOCC1	10	2	-22	99	-21	·	·
Cc1cccc(C2Nc3ccccc3C(=O)N2c2ccc(F)cc2)n1 (stereo not given)	49*	10	-3	-9	-50	4	-3
CCN(CC)CCOC(=O)c1cccc(Br)c1	0	0	1	2	-6	·	·
COc1ccc(NC(=O)C2(C)Cc3c(-c4ccc(N(C)C)cc4)ccnc3O2)cn1 (stereo not given)	40*	27	·	·	-10	129*	103*
SMILES	FBA Mtb inh	GDH-TPI counter-1	MazF activator	Mtb betalactam	CCHF vOTU inh	Mtb FBA confirm	GDH-TPI counter-2
CC(C)Cc1nc(N2CCN(C(=O)C(C)C)CC2)c(C#N)c2c1CCC2	33*	7	2	7	0	59*	41*
O=C1NC(c2ccc(Cl)c([N+](=O)[O-])c2)Nc2ccccc21 (stereo not given)	-1	3	-16	-5	-6	·	·
CCO/C=C1/C(=O)N(c2ccccc2OC)C(=O)c2ccccc21	35*	2	12	-2	14	96*	81*
Cc1c(NC(=O)C(C)C)cccc1-c1nc2ncccc2o1	29*	9	-5	3	-10	-7	-8
O=C(O)c1ccc(/C=N\Nc2ccc(S(=O)(=O)N3CCOCC3)cc2[N+](=O)[O-])cc1	4	0	5	-1	9	·	·
CN(C)CCn1c(SCc2ccccc2C#N)nc2c(sc3ccccc32)c1=O	50*	-1	12	9	-66	75*	59*
Cc1c2n(c3ccccc13)CCC2=O	28*	6	8	3	-46	77*	68*
Cc1ccn2cc(CCNC(=O)Cc3cccs3)nc2c1	22	1	5	-3	-8	·	·
CCc1ccccc1Cn1c(=O)oc2cccnc21	40*	-7	8	-14	-7	41*	37*
Cc1oc2c(CN3CCCCC3C)c(O)ccc2c(=O)c1-c1ccc(Br)cc1 (stereo not given)	108*	11	11	3	-66	118*	97*
N=c1oc2cc(O)ccc2cc1C(=O)Nc1ccc(Br)cc1	73*	16	5	94	-63	23	15*
CCCN(CCC)Cc1cc(=O)oc2cc(OC)ccc12	51*	·	·	·	-27	4	-1
CCOC(=O)CNC(=O)CSc1nnc(-c2cccs2)o1	·	·	·	·	2	·	·
CC(OC(=O)c1ccccc1NCCO)C(=O)NC1CCCCC1C (stereo not given)	96*	4	3	3	-94	1	-4
